Assay outcomes (PubChem)
Rows were chosen to be rich in hits. Some 3.3% of all compounds tested hit in one or more screens of this group.
Vaccinia Venus: vaccinia inhibition (Venus reporter); Vaccinia virus Venus reporter expression, fluorescence; Potency, µM (doses to about 36.5 µM), inactives show top-dose activity change, negative = inhibition, hits mostly inhibitors; AID 720580; 330,000 tested, 0.46% active; calls by dose curve; tested in A549 cells; note: nearly all actives have a fitted effect of over 30% in size
VACV mCherry inh: inhibitors of vaccinia virus infection (mCherry reporter signal); Vaccinia virus mCherry reporter infection, fluorescence; 310,000 tested, 0.63% active; Potency, µM (series often up to 36.5 µM), for the others: at the highest dose activity change, negative = inhibition, usual class: inhibitors; calls by dose curve; tested in A549 cells; note: nearly all actives have a fitted effect of over 35% in size
HCV inhibitor: HCV inhibition. Potency, µM (titrated, usually from 41.8 µM), for inactives: at the top dose activity change, negative = inhibition, most hits filed as inhibitors. 340,000 tested, 3.4% active. Huh7.5.1 HCVcc-Cre infection, luciferase reporter, 44 h. AID 651820; active = well fitted inhibition curve with a large enough effect; inconclusive = small, poorly fitted or top-dose-only effect, or another doubt; inactive = no such curve, though single readings can be large or run the other way
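Luciferase read-out (15 sec integration) after a 15 min room-temperature substrate step quantifies HCVcc-Cre infection. Cells, 1,000 per well, had compound added 4 h post-plating, then virus at ~0.5 moi, and were cultured 44 h.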
Starred values were filed as active, the others as inactive; ! = a repeat was not active; [ ] = remark or other dose. % is set by controls: 0 for no effect and ±100 for the full control effect; potency is the fitted concentration of half-maximal effect.

`CCn1c(SCc2nc3cc(OC)c(OC)cc3c(=O)[nH]2)nc2ccccc21` gave Vaccinia Venus -13%, VACV mCherry inh inactive and HCV inhibitor -7%.
Screening Cc1c2ccccc2c(C)c2c1ccc1ccccc12 returned Vaccinia Venus -21%, VACV mCherry inh -3% and HCV inhibitor 10µM*.
Screening CCC(C)[C@H](NC(=O)N1CC(=O)Nc2ccccc21)C(=O)N[C@@H](Cc1c[nH]c2ccccc12)C(=O)O (stereo partly drawn) returned Vaccinia Venus -14%, VACV mCherry inh -22% and HCV inhibitor 6%.
COc1cc(NS(C)(=O)=O)ccc1Nc1c2ccccc2nc2ccccc12 was read as Vaccinia Venus inconclusive, VACV mCherry inh 0.5µM* and HCV inhibitor 0.89µM*.
`CCCc1nn2c(=O)cc(COC(=O)c3ccc(NC(=O)CCc4ccccc4)cc3)nc2s1` gave Vaccinia Venus -12% and VACV mCherry inh inactive.
Cc1cc(O)c(C(C)C)cc1C1(c2cc(C(C)C)c(O)cc2C)OC(=O)c2ccccc21 was read as Vaccinia Venus inconclusive, VACV mCherry inh inconclusive and HCV inhibitor 5.6µM*.
Screening COc1cc(C(=O)N(C)CC(=O)Nc2cccc(F)c2)ccc1OCc1ccccc1 returned Vaccinia Venus -13%, VACV mCherry inh inactive and HCV inhibitor -12%.
For COc1ccc(Cn2c(SCc3ccc(C(=O)NC4CCCCC4)cc3)nc3ccncc32)cc1 the results were Vaccinia Venus -22% and VACV mCherry inh inconclusive.
`S=c1[nH]nc(-c2ccco2)n1-c1ccc(Br)cc1` gave Vaccinia Venus -7%, VACV mCherry inh -13% and HCV inhibitor inconclusive.
Screening CCN(CC)CCCNc1nc2ccccc2c2[nH]c3ccc(OC)cc3c12 returned Vaccinia Venus 10µM*, VACV mCherry inh inconclusive and HCV inhibitor inconclusive.
`Cc1ccc2[nH]c3c(=O)n(CC(=O)Nc4ccc(Br)cc4C)ncc3c2c1` gave Vaccinia Venus 5% and VACV mCherry inh 2%.
Cc1nc(C)c(-c2csc(Nc3ccc(O)cc3C)n2)s1 was read as Vaccinia Venus inconclusive, VACV mCherry inh 1.1µM* and HCV inhibitor 4%.
Screening CC(C)(C)c1ccc(C(=O)OCC(=O)N2CCC(c3ccccc3)=N2)cc1 returned HCV inhibitor 3%.
Screening CCCc1cc(-c2nc(N)ncc2-c2ccc3c(c2)OCCCO3)c(O)cc1OC returned Vaccinia Venus 13µM*, VACV mCherry inh inconclusive and HCV inhibitor inconclusive.
`CCc1cccc(NC(=O)Cc2ccc(OC)c(OC)c2)c1` gave Vaccinia Venus -16%, VACV mCherry inh -26% and HCV inhibitor inconclusive.
`Cc1ccc(NC(=O)c2ccc(-n3nncc3-c3ccccc3)cc2)cc1` gave Vaccinia Venus -12% and VACV mCherry inh -9%.
`CCn1c(=O)n(CC)c2cc(N3CCCC3)c(NC(=O)c3ccccc3)cc21` gave Vaccinia Venus -12%, VACV mCherry inh inconclusive and HCV inhibitor inconclusive.
For CC(C)(C)c1cc(C(=O)NNC(=O)c2ccc(Cl)cc2)no1 the results were Vaccinia Venus -3%[7.34 µM], VACV mCherry inh inactive[7.34 µM] and HCV inhibitor -9%.
`NC(=NCCCCCCN=C(N)/N=C(\N)Nc1ccc(Cl)cc1)/N=C(\N)Nc1ccc(Cl)cc1` gave Vaccinia Venus 10µM*!, VACV mCherry inh inconclusive and HCV inhibitor inconclusive.
Cc1ccc(-c2ccc(C(=O)NCc3ccccc3)o2)c2ccccc12 was read as Vaccinia Venus -17%, VACV mCherry inh -6% and HCV inhibitor inconclusive.
For Cc1nn(C)c(C)c1NC(=O)CCCSc1nc(-c2ccco2)cc(C(F)(F)F)n1 the results were Vaccinia Venus inconclusive and HCV inhibitor 2.2µM*.
`CCCCn1nnc(NC(=S)NC(=O)c2ccc(-c3cccc(Cl)c3Cl)o2)n1` gave Vaccinia Venus 0.11µM*, VACV mCherry inh inconclusive and HCV inhibitor -7%.
COC(=O)c1ccccc1NC(=O)CSc1nc(C)cc(C)n1 was read as Vaccinia Venus -9%, VACV mCherry inh -22% and HCV inhibitor 3%.
`Cc1ccc(/C(O)=C2\C(=O)C(=O)N(C)C2c2cccc([N+](=O)[O-])c2)cc1` (stereo not drawn) gave Vaccinia Venus -9%, VACV mCherry inh -26% and HCV inhibitor 6%.
CCCCOc1ccc(C(=O)Nc2nnc3n2CCS3)cc1 was read as Vaccinia Venus -16% and VACV mCherry inh -18%.
For Cc1ccc(CNC(=O)CCNS(=O)(=O)c2cccc3nsnc23)cc1 the results were Vaccinia Venus -7%, VACV mCherry inh -4% and HCV inhibitor 4%.
`CCc1nc2cc(C(=O)N3CCCN(C=O)CC3)cc(NC(=O)c3ccccc3OC)c2n1C` gave Vaccinia Venus 0% and VACV mCherry inh -7%.
COc1ccc(OC)c2[nH]c(=O)c(CCNC(=O)c3ccc(S(=O)(=O)N4CCCC4)cc3)cc12 was read as Vaccinia Venus -12%, VACV mCherry inh -6% and HCV inhibitor 11µM*.
COc1ccc2c(c1)c1nnc(SC)nc1n2C was read as HCV inhibitor 8%.
For COc1ccc(CNC(=O)C2CCN(c3nnc(-n4cccc4CNc4ccc(C)cc4)s3)CC2)c(OC)c1 the results were Vaccinia Venus -23% and VACV mCherry inh -27%.
